Measured values from PubChem BioAssay.
Activity calls are given as the source filed them.

How the values were obtained:
[1] = compounds binding Alexa647 anti-His antibody – biochemical, small-molecule microarray, 635 nm fluorescence, artefact control for SMM control protein annotation, primary screen (AID 1128); conditions: higher = more signal;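 further: score merges feature fluorescence with signal-to-noise for each printed compound spot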
[2] = system: Human papillomavirus type 1a E7 protein (residues 1-88); assay: HPV1a E7 small-molecule binders, primary screen, biochemical, small-molecule microarray, residues 1-88, 635 nm (AID 1129); conditions: small-molecule microarray binding, fluorescence 635 nm; higher = more signal
[3] = biological target: Focal adhesion kinase 1 (Homo sapiens) (UniProt Q05397); assay: PTK2 protein binding on printed compound slides – biochemical, small-molecule microarray, 635/667 nm fluorescence, BSA, DTT, primary screen (AID 1130); conditions: 635 nm fluorescence, higher = more signal;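 further: composite of spot emission at 667 nm and signal to noise over triplicate slides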
[4] = system: Fibrinogen (Alexa647-labelled); assay: Alexa647-fibrinogen binding to printed small molecules – biochemical, small-molecule microarray, 635/667 nm fluorescence, artefact control for SMM control-protein annotation, profiling panel (AID 1131); conditions: fibrinogen-A647 binding fluorescence, higher = more signal;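 further: z-score merges 667 nm fluorescence with per-spot signal-to-noise over triplicate slides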
[5] = biological target: Follistatin (Homo sapiens) (UniProt P19883); assay: FST protein binding to printed compounds – biochemical, small-molecule microarray, 635/667 nm fluorescence, primary screen (AID 1132); conditions: 635 nm fluorescence, higher = more signal
[6] = biological target: Fibroblast growth factor 2 (Homo sapiens) (UniProt P09038); assay: basic fibroblast growth factor binding to printed compounds – biochemical, small-molecule microarray, 635/667 nm fluorescence, primary screen (AID 1133); conditions: FGF2, fluorescence 635/667, higher = more signal
[7] = JC-1 mitochondrial potential readout, lung cancer cells – cell-based, A549, JC-1 fluorescence, basal, 24 h, 100 nL, profiling panel (AID 1138); conditions: higher = more signal;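 further: A549 lung adenocarcinoma cells under basal conditions with no added stimulus; test concentration not given here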
[8] = system: Lefty1; assay: Lefty1 protein binding to printed compounds – biochemical, small-molecule microarray, 635/667 nm fluorescence, primary screen (AID 1139); conditions: fluorescence 635/667, higher = more signal
[9] = system: wheat germ agglutinin (Triticum aestivum), Alexa647-labelled; assay: Alexa647-WGA lectin binding to printed small molecules – biochemical, small-molecule microarray, 635/667 nm fluorescence, artefact control for SMM control-protein annotation, profiling panel (AID 1140); conditions: WGA-A647 binding, 635 nm fluorescence, higher = more signal;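 further: score merges 667 nm feature emission with signal to noise over triplicate slides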
[10] = biological target: Luciferin 4-monooxygenase (Photinus pyralis) (UniProt P08659); assay: inhibition of purified Photinus pyralis luciferase – biochemical, luminescence, purified enzyme, 2006 set, primary screen (AID 1141); conditions: purified firefly luciferase, SteadyGlo luminescence, 30 min; higher = more signal, called active from +8 up or from −8 down;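 further: cell-free assay with purified firefly luciferase at 100 ng per well in PBS; test concentration not given here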
Chain of Luciferin 4-monooxygenase (Photinus pyralis) (P08659 whole entry, looked up): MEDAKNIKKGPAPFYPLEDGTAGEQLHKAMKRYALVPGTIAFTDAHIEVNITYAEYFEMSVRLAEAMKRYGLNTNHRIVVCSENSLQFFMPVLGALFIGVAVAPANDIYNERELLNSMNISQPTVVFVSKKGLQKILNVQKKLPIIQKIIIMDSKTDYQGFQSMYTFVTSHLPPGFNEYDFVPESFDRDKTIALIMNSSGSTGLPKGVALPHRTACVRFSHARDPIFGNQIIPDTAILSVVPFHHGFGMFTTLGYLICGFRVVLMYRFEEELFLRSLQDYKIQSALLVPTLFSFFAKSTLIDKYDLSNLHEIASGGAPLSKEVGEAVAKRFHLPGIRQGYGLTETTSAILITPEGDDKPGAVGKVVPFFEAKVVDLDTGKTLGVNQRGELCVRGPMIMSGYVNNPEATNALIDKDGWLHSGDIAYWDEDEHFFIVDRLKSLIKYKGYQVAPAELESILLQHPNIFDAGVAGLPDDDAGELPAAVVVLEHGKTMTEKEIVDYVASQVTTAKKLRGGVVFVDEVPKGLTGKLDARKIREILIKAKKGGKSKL

Chain of Follistatin (Homo sapiens) (P19883 whole entry, looked up): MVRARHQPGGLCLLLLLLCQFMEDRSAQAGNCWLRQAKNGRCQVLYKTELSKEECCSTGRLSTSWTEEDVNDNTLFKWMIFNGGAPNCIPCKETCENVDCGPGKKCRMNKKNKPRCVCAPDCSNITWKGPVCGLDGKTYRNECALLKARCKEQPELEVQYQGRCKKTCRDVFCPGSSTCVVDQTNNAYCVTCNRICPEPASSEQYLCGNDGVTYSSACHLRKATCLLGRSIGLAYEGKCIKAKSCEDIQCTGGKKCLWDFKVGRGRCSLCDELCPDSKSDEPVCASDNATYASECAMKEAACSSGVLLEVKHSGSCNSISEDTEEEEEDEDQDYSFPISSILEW
Chain of Fibroblast growth factor 2 (Homo sapiens) (P09038 whole entry, looked up): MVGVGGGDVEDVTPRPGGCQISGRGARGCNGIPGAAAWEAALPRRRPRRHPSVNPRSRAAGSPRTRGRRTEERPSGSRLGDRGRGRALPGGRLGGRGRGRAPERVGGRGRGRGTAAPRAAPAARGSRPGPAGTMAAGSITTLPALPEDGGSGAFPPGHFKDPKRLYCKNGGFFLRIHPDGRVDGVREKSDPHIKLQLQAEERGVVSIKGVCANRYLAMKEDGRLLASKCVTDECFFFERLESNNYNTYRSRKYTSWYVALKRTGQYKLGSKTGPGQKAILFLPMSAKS
Chain of Focal adhesion kinase 1 (Homo sapiens) (Q05397 whole entry, looked up): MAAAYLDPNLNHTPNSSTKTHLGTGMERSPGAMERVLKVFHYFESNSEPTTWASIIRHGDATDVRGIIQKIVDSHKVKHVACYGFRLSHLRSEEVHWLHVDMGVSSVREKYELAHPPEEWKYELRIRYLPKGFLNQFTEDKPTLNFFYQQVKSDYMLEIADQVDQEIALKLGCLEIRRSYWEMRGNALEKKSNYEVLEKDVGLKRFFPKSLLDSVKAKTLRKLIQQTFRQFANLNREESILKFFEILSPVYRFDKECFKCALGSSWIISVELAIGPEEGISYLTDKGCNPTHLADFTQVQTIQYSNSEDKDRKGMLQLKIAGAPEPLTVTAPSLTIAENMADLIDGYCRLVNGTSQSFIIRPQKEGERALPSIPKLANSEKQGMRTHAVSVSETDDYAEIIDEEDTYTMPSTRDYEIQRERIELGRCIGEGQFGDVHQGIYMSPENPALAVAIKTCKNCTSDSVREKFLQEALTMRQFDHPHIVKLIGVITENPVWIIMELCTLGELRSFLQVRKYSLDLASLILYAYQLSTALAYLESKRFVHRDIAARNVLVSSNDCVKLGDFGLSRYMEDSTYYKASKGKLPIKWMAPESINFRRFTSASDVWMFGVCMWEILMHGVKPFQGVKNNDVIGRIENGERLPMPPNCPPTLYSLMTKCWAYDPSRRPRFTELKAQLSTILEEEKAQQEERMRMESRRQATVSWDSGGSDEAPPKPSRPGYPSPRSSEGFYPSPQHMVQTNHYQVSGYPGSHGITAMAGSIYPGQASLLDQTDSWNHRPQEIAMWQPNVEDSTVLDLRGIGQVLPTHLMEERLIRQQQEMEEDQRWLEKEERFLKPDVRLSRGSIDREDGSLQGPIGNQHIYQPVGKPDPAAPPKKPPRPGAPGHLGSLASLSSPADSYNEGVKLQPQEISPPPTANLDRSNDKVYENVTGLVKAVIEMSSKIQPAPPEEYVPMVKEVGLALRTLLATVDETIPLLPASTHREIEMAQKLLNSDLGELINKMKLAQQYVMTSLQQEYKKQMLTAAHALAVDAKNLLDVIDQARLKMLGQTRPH

COCCOC(=O)N1C(=O)[C@@]2(c3ccccc31)[C@H](C(=O)N1CCCCCCC1)[C@H]1C(=O)O[C@H](c3ccccc3)[C@H](c3ccccc3)N1[C@@H]2c1ccc(O)cc1
composite z-score [1]: 0.578
composite z-score [2]: 1.21
composite z-score [3]: 1.01
composite z-score [4]: 0.842
composite z-score [5]: 1.41
composite z-score [6]: 1.74
z-score [7]: 0.0314
composite z-score [8]: 1.69
composite z-score [9]: 1.25
z-score [10]: 0.047 (inactive)

CC1CC/C=C\[C@H]2OC34C=CCN(CCN5CCOCC5)C(=O)[C@H]3N(CCCCCCO)C(=O)[C@@H]4C2C(=O)O1 (stereo not given in full)
composite z-score [1]: -0.37
composite z-score [2]: -0.986
composite z-score [3]: -0.411
composite z-score [4]: -2.12
composite z-score [5]: 0.0859
composite z-score [6]: -0.649
z-score [7]: 0.746
composite z-score [8]: -0.259
composite z-score [9]: -0.7
z-score [10]: -0.934 (inactive)

COCC(=C=CC[C@@H](O)c1ccc(OCCO)cc1)C[C@@H](O)COCc1ccccc1
composite z-score [1]: 1.29
composite z-score [2]: 0.893
composite z-score [3]: 0.106
composite z-score [4]: -0.262
composite z-score [5]: 1.34
composite z-score [6]: 1.41
z-score [7]: 0.974
composite z-score [8]: 1.01
composite z-score [9]: 0.904
z-score [10]: -1.7 (inactive)

COCCOC(=O)N1C(=O)[C@@]2(c3cc(C#CCCO)ccc31)[C@H](c1ccc(O)cc1)N1[C@H](c3ccccc3)[C@H](c3ccccc3)OC(=O)[C@H]1[C@@H]2C(=O)N1CCc2cc(OC)c(OC)cc2C1
composite z-score [1]: 0.432
composite z-score [2]: 1.25
composite z-score [3]: 0.514
composite z-score [4]: 0.81
composite z-score [5]: 1.36
composite z-score [6]: 1.59
z-score [7]: 0.257
composite z-score [8]: 1.36
composite z-score [9]: 1.03
z-score [10]: 0.298 (inactive)

CC(=O)c1ccc(C(O)C2C=CC3C(=O)N(C)C(=O)C3N2NC(=O)OC(C)(C)C)cc1 (stereo not given)
composite z-score [1]: 0.777
composite z-score [2]: 1.23
composite z-score [3]: 1.54
composite z-score [4]: 1.05
composite z-score [5]: 0.046
composite z-score [6]: 0.14
z-score [7]: -0.082
composite z-score [8]: 0.337
composite z-score [9]: 1.34
z-score [10]: -0.068 (inactive)

NC(=O)N1C(=O)C2C(C1=O)C1C=C(CCCO)C2C(c2ccc(CN3CCCC3)cc2)N1Cc1cccc(OC(F)(F)F)c1 (stereo not given)
composite z-score [1]: 0.22
composite z-score [2]: 0.429
composite z-score [3]: 0.102
composite z-score [4]: 0.33
composite z-score [5]: 1.05
composite z-score [6]: 0.532
z-score [7]: 1.39
composite z-score [8]: 1.38
composite z-score [9]: 0.0168
z-score [10]: -0.84 (inactive)

CCN(CC)c1ccc(N2CC=CC34O[C@@H]5C=CCOC(=O)[C@@H]5[C@H]3C(=O)N(CCCO)[C@@H]4C2=O)cc1 (stereo not given in full)
composite z-score [1]: 1.53
composite z-score [2]: -1.05
composite z-score [3]: -0.0534
composite z-score [4]: -0.973
composite z-score [5]: -0.658
composite z-score [6]: -0.576
z-score [7]: -0.125
composite z-score [8]: -0.923
composite z-score [9]: -0.245
z-score [10]: -0.803 (inactive)

C=C(CC1([C@@H](NP(=O)(c2ccccc2)c2ccccc2)[C@H]2C[C@@H]2CCN(C(=O)OCC)S(=O)(=O)c2ccc(C)cc2)CC1)c1ccccc1
composite z-score [1]: 1.74
composite z-score [2]: 1.22
composite z-score [3]: 1.15
composite z-score [4]: 0.781
composite z-score [5]: 0.712
composite z-score [6]: -0.804
z-score [7]: 0.782
composite z-score [8]: -0.162
composite z-score [9]: 0.593
z-score [10]: 2.49 (inactive)

O=C1N(Cc2ccccc2)c2ccccc2[C@H]2OC(c3ccc(OCCCO)cc3)=N[C@@]12Cc1ccccc1
composite z-score [1]: 2.1
composite z-score [2]: 1.19
composite z-score [3]: 0.6
composite z-score [4]: 0.696
composite z-score [5]: 1.35
composite z-score [6]: 1.52
z-score [7]: -1.4
composite z-score [8]: 0.584
composite z-score [9]: 0.694
z-score [10]: -2.98 (inactive)

CCC(CC)C(O)C1C=CC2C(=O)N(C)C(=O)C2N1N1CCCCC1 (stereo not given)
composite z-score [1]: 2.05
composite z-score [2]: 1.23
composite z-score [3]: -0.0333
composite z-score [4]: 0.967
composite z-score [5]: 1.33
composite z-score [6]: 0.406
z-score [7]: 0.309
composite z-score [8]: 0.831
composite z-score [9]: 1.12
z-score [10]: -0.203 (inactive)

CC(C)C[C@H]1NC(=O)[C@@H](C)NC(=O)[C@@]23C(=O)N[C@@H](Cc4ccccc4)C2[C@H](C)[C@@]2(C)O[C@H]2C3/C=C/C/C=C\CNC1=O (stereo not given in full)
composite z-score [1]: 1.35
composite z-score [2]: 0.633
composite z-score [3]: 0.82
composite z-score [4]: -0.212
composite z-score [5]: 0.746
composite z-score [6]: 0.238
z-score [7]: -0.0228
composite z-score [8]: 0.754
composite z-score [9]: 0.532
z-score [10]: -0.327 (inactive)

C=C(CCCC)C(=O)CC[C@H](OC(=O)c1cccnc1)c1ccc(CO)o1
composite z-score [1]: 3.27
composite z-score [2]: 1.2
composite z-score [3]: -0.188
composite z-score [4]: 0.664
composite z-score [5]: 1.18
composite z-score [6]: 1.27
z-score [7]: -0.555
composite z-score [8]: 1.65
composite z-score [9]: 0.791
z-score [10]: -1.33 (inactive)

Cc1ccc(S(=O)(=O)N2[C@@H](c3ccccc3)C(C(=O)O)=CC[C@H]2c2ccc(C#N)cc2)cc1
composite z-score [1]: 1.58
composite z-score [2]: 1.31
composite z-score [3]: 0.447
composite z-score [4]: 0.992
composite z-score [5]: 0.0793
composite z-score [6]: -0.413
z-score [7]: -1.38
composite z-score [8]: -0.388
composite z-score [9]: 1.05
z-score [10]: 0.654 (inactive)

COc1cccc(OC)c1C(=O)O[C@H]1[C@@H]2OC(=O)[C@H](Cc3cccc(Br)c3)C/C=C/C[C@@H](Cc3cccc(Br)c3)C(=O)O[C@H]2[C@@H](OC)O[C@@H]1CO
composite z-score [1]: 0.267
composite z-score [2]: 1.1
composite z-score [3]: 0.573
composite z-score [4]: 0.383
composite z-score [5]: 1.38
composite z-score [6]: 1.28
z-score [7]: 1.27
composite z-score [8]: 0.742
composite z-score [9]: 0.0452
z-score [10]: -0.21 (inactive)

CC(C)C[C@H]1NC(=O)[C@H](Cc2ccccc2)NC(=O)[C@@]23C(=O)N[C@@H](Cc4ccccc4)C2[C@H](C)[C@@]2(C)O[C@H]2C3/C=C/C/C=C\CNC1=O (stereo not given in full)
composite z-score [1]: 0.701
composite z-score [2]: 0.475
composite z-score [3]: 0.899
composite z-score [4]: 0.315
composite z-score [5]: 0.927
composite z-score [6]: 1.01
z-score [7]: -0.000177
composite z-score [8]: 0.376
composite z-score [9]: 0.658
z-score [10]: -0.179 (inactive)

Cc1ccc(F)cc1S(=O)(=O)N[C@@H]1CCN(Cc2ccc3c(c2)OCO3)C1
composite z-score [1]: -0.146
composite z-score [2]: -0.844
composite z-score [3]: -0.226
composite z-score [4]: 0.125
composite z-score [5]: 0.491
composite z-score [6]: 0.279
z-score [7]: 1.32
composite z-score [8]: 0.236
composite z-score [9]: -0.0476
z-score [10]: -0.391 (inactive)

C=CCC(OC(C)=O)[C@@H]1[C@@H](N(Cc2cc3ccccc3o2)C(=O)Cc2ccc(OC)cc2)c2cc(OCCCO)ccc2N1C(=O)Cc1ccc(OC)cc1 (stereo not given in full)
composite z-score [1]: 0.69
composite z-score [2]: -0.406
composite z-score [3]: 0.517
composite z-score [4]: 0.712
composite z-score [5]: 0.726
composite z-score [6]: 0.171
z-score [7]: -0.411
composite z-score [8]: -0.0035
composite z-score [9]: 0.67
z-score [10]: 0.244 (inactive)

C=CC[C@]1(C(=O)NCc2ccccc2)COC(c2ccc(OCCCO)cc2)=N1
composite z-score [1]: 0.16
composite z-score [2]: -0.0156
composite z-score [3]: -0.19
composite z-score [4]: 0.295
composite z-score [5]: -0.431
composite z-score [6]: -0.87
z-score [7]: 1.03
composite z-score [8]: -0.95
composite z-score [9]: 1.02
z-score [10]: -0.218 (inactive)

CCCCC=C[C@@H](NC(=O)c1ccc(C(F)(F)F)cc1)c1ccccc1
composite z-score [1]: 0.3
composite z-score [2]: -0.839
composite z-score [3]: 0.185
composite z-score [4]: -2.63
composite z-score [5]: -0.21
composite z-score [6]: -0.908
z-score [7]: 0.798
composite z-score [8]: -0.671
composite z-score [9]: 0.052
z-score [10]: 1.02 (inactive)

CC(C)CNC(=O)[C@@H]1c2ccccc2C(=O)N(Cc2ccccc2Cl)[C@H]1c1ccc(CO)cc1
composite z-score [1]: 1.48
composite z-score [2]: 0.844
composite z-score [3]: 0.401
composite z-score [4]: -1.73
composite z-score [5]: -0.158
composite z-score [6]: 0.223
z-score [7]: 0.572
composite z-score [8]: -0.785
composite z-score [9]: -0.215
z-score [10]: 0.686 (inactive)

O=C(NCCO)C1=C[C@H](Oc2ccccc2I)[C@@H](O)[C@H](NCc2ccc(F)cc2)C1
composite z-score [1]: -0.223
composite z-score [2]: -1.23
composite z-score [3]: -0.279
composite z-score [4]: -2.27
composite z-score [5]: 1.31
composite z-score [6]: 0.795
z-score [7]: -0.697
composite z-score [8]: 1.45
composite z-score [9]: -1.25
z-score [10]: 0.243 (inactive)
